Screens (PubChem BioAssay)
Tb PYK inh – blocks Trypanosoma brucei pyruvate kinase | TbPYK enzyme, Kinase-Glo Plus ATP luminescence, 45 min | Potency, µM (top dose mostly 76.8 µM), usual class: inhibitors | 0.12% of 410,000 active | AID 624173; also: nearly all actives have a fitted effect of over 50% in size
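Glycolytic pyruvate kinase of T. brucei was incubated with substrate, test compound and 130 uM ADP for 45 minutes at room temperature. Luminescent Kinase-Glo Plus signal was measured after 10 minutes.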
VACV Venus inh – inhibitors of vaccinia virus (Venus reporter) | Vaccinia virus Venus reporter expression, fluorescence | Potency, µM (titrated, usually from 36.5 µM), hits mostly inhibitors | 0.46% of 330,000 active | AID 720580; calls by dose curve; tested in A549 cells; also: nearly all actives have a fitted effect of over 30% in size
Vaccinia mCherry – inhibitors of vaccinia virus infection (mCherry reporter signal); 0.63% of 310,000 active; Vaccinia virus mCherry reporter infection, fluorescence; AID 720579; Potency, µM (titrated, usually from 36.5 µM), most hits filed as inhibitors; calls by dose curve; tested in A549 cells; also: nearly all actives have a fitted effect of over 35% in size
LmPK inh – blocks Leishmania mexicana pyruvate kinase activity; 0.37% of 290,000 active; Q27686; Potency, µM (titrated, usually from 57.5 µM), hits mostly inhibitors; AID 1721; purified LmPK, Kinase-Glo ATP luminescence, 1 h
Target sequence (Q27686 whole entry, looked up): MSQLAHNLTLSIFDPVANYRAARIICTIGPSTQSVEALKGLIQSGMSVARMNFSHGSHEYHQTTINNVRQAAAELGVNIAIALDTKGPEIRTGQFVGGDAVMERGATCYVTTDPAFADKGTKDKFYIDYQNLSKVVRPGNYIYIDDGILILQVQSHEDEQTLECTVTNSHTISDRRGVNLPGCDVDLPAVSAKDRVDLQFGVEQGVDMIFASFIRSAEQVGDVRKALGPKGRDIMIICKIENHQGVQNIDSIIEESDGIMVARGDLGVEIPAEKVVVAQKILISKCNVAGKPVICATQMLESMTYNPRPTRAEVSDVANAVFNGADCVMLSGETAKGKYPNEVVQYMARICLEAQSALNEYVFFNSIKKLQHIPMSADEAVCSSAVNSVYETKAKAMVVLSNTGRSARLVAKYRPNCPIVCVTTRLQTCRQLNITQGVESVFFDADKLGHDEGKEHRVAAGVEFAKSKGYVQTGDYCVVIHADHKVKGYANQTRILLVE
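In 50 mM imidazole pH 7.2 with 7 mM MgCl2, LmPK (0.1 nM) turned over PEP (0.5 mM) and ADP (0.1 mM) for 1 h at room temperature. Luciferase read-out of ATP.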
HCMV antiviral – inhibitors of human cytomegalovirus; HFF cells, HCMV-luciferase reporter, 72 h; active compounds read low; activity change, negative = inhibition, % at 57.5 µM; 4.5% of 410,000 active; in the data active = activity change below about -60%; inconclusive = no clear call, values can overlap the other calls; inactive = above about -39%
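Two compound doses tested in HFFs infected with HCMV-luciferase, MOI 1 PFU/cell, 72 h at 37C. Lysate luminescence read with OneGlo; data normalized against buffer-only and 10uM Salinomycin inhibitor controls.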
Of the large screens only hits and unclear results are named; the others gave an inactive call; ! = not confirmed by another sample. Compounds with a hit are over-represented: about 5% of the library has one in this group of screens. Unless noted, calls follow the shape of the dose curve; as a rule, active = well fitted curve in the direction sought with a large enough effect; inconclusive = small, poorly fitted or top-dose-only effect, or another doubt; inactive = no such curve, though single readings can be large; an effect the other way counts as inactive or inconclusive.

OC(CNc1ccnc2cc(Cl)ccc12)CNC1CCCCC1 (stereo unspecified)	VACV Venus inh inconclusive, HCMV antiviral -78 (no result: LmPK inh)
CCO[C@@H]1OC(C(=O)N2CCN(Cc3ccccc3)CC2)=C[C@H](c2ccc(C(F)(F)F)cc2)[C@H]1CCCO	VACV Venus inh inconclusive
CCN(Cc1ccncc1)C(=S)NCc1ccccc1	none
CCOc1ccc(NC(=O)CN2CCCC2c2cccs2)cc1S(=O)(=O)N1CCCC1 (stereo unspecified)	HCMV antiviral -92 (no result: VACV Venus inh, Vaccinia mCherry, LmPK inh)
Cc1ccc(N(CC(=O)N2CCN(c3cc(C)ccc3C)CC2)S(=O)(=O)c2c(C)nn(C)c2C)cc1	HCMV antiviral -72 (no result: LmPK inh)
O=C(NNC(=O)c1csc(-c2cccs2)n1)c1ccc(Cl)cc1	HCMV antiviral -103 (no result: LmPK inh)
c1ccc2c(CNC3CCCCC3)c[nH]c2c1	none (no result: VACV Venus inh, Vaccinia mCherry)
COc1cc(NC(=O)COC(=O)C=C(C)C)c(C)cc1[N+](=O)[O-]	none
COc1ccc(C(CCNCc2ccc(OC(C)C)cc2)c2ccccc2OC)cc1 (stereo unspecified)	HCMV antiviral -70 (no result: VACV Venus inh, Vaccinia mCherry)
Cc1cc(C)nc(Nc2nc3ccccc3o2)n1	none
Cc1nc(N2CCN(Cc3ccccc3)CC2)nc2c1CCC2	HCMV antiviral inconclusive
Cc1cccc(N2CCc3c2nc2ccc(Br)cc2c3N)c1	VACV Venus inh inconclusive, Vaccinia mCherry 11.2µM, HCMV antiviral inconclusive
Cc1ccc2ccc(C(Nc3ccccc3)c3ccc(Cl)cc3)c(O)c2n1 (stereo unspecified)	Vaccinia mCherry inconclusive, HCMV antiviral inconclusive (no result: Tb PYK inh, LmPK inh)
Nc1c2c(nc3ccc(Br)cc13)N(c1ccccc1)CC2	none
CCS(=O)(=O)c1ncc(Cl)c(C(=O)Nc2ccccc2OC)n1	none
Cc1cc(C(=O)CN2C(=O)C(=O)N(Cc3ccco3)C2=O)c(C)n1CCc1ccc(F)cc1	none (no result: VACV Venus inh, Vaccinia mCherry, LmPK inh)
Cc1nc2ccccc2n1CC(=O)NN	HCMV antiviral inconclusive
COc1ccc(C(CCN(Cc2ccc(OC)c(OC)c2)C(C)=O)c2ccccc2)cc1 (stereo unspecified)	none (no result: VACV Venus inh, Vaccinia mCherry)
COc1ccc(C(CC(=O)N2CCCC(C)C2)c2c(OC)cc(OC)c3c(-c4ccccc4)cc(=O)oc23)cc1 (stereo unspecified)	VACV Venus inh inconclusive, HCMV antiviral -68
O=C(CSc1nnc(-c2ccccc2)n1Cc1ccccc1)N1CCOCC1	none (no result: VACV Venus inh, Vaccinia mCherry)
O=C(CSc1n[nH]c(-c2ccccc2)n1)NCCCc1ccccc1	none (no result: LmPK inh)
CCCc1c(C(=O)NNc2cc(C(F)(F)F)ccc2Cl)cnn1-c1ccccc1	HCMV antiviral -65.6
Cn1c(=O)oc2cc(S(=O)(=O)N3CCC(C(=O)N4CC=C(c5ccccc5)CC4)CC3)ccc21	HCMV antiviral -73
COc1ccc(/C=C/c2cc[n+](C(=O)Cc3ccccc3)cc2)cc1	HCMV antiviral -108
O=C1NC[C@@H](CCCCN2C[C@H](Cc3ccc(O)cc3)N(Cc3ccccc3)C(=O)C2=O)N(CC2CCCCC2)C1=O	none (no result: LmPK inh)
CS(=O)(=O)N1CCc2cc(S(=O)(=O)NCCNS(=O)(=O)c3ccc4c(c3)CCN4S(C)(=O)=O)ccc21	none
CCOC(=O)c1cccc(NC(=O)N2CCOCC2)c1	none
COc1ccc(NC(=O)Cn2c(C)cc(=O)c3ccccc32)cc1	HCMV antiviral -79.8 (no result: VACV Venus inh, Vaccinia mCherry)
CCNS(=O)(=O)c1ccc(NC(=O)Nc2ccccc2OC)cc1	none
Oc1ccc(CCNc2ncnc3ccc(Cl)cc23)cc1	VACV Venus inh inconclusive, Vaccinia mCherry inconclusive, HCMV antiviral -98
Cc1cc(C)cc(NC2=NC3(CCCCC3)N=C(N)N2)c1	VACV Venus inh inconclusive, HCMV antiviral inconclusive (no result: Vaccinia mCherry)
CC(=O)OCC(=O)Nc1ccc([N+](=O)[O-])cc1Cl	none
O=C(COc1ccc([N+](=O)[O-])cc1)Nc1nc(-c2ccccn2)cs1	VACV Venus inh inconclusive, Vaccinia mCherry 5.6µM, HCMV antiviral -71 (no result: LmPK inh)
COc1cccc(-c2sc3ccccc3c2-c2ccc(OCCN3CCCCC3)cc2)c1	none (no result: LmPK inh, HCMV antiviral)
CCc1ccc(C2=NNC(=Nc3cccc(S(=O)(=O)N(C)C)c3)SC2)cc1	VACV Venus inh inconclusive, Vaccinia mCherry inconclusive, HCMV antiviral -99
CCN(CC)S(=O)(=O)c1ccc(/C=C/C(=O)Nc2ccc(N3CCOCC3)cc2)cc1	HCMV antiviral -83 (no result: VACV Venus inh, Vaccinia mCherry)
CC1CN(C(=O)COC(=O)c2ccccc2O)CC(C)O1 (stereo unspecified)	none
N#Cc1ccc(C(=O)NC(=S)N2CCN(C=O)CC2)cc1	none (no result: LmPK inh)
CC(=O)/C(=N\Nc1ccccc1)Sc1cccc2cccnc12	none
CCOC(=O)C1CCNC(=O)C1=O (stereo unspecified)	HCMV antiviral inconclusive (no result: LmPK inh)
O=c1[nH]c(=O)n(Cc2ccco2)c2c1C(C(F)(F)F)(C(F)(F)F)N=C(CCc1ccccc1)N2	none (no result: VACV Venus inh, Vaccinia mCherry)
Cc1cc(=O)c2ccccc2n1CC(=O)NCc1ccccc1	HCMV antiviral -71.1
CCOC(=O)N1CCN(C(=O)C(C)N(c2ccc(Oc3ccccc3)cc2)S(C)(=O)=O)CC1 (stereo unspecified)	HCMV antiviral -65.4 (no result: Vaccinia mCherry)
CC(C)CC(=O)NCCNC(=O)c1cc(OCC(F)(F)F)ccc1OCC(F)(F)F	none (no result: Vaccinia mCherry)
COc1ccc(C(O)c2ncc(-c3ccccc3Cl)[nH]2)cc1 (stereo unspecified)	HCMV antiviral -74 (no result: LmPK inh)
c1ccc(-c2noc(-c3ccc4ccccc4c3)n2)nc1	LmPK inh 6.3µM (no result: VACV Venus inh, Vaccinia mCherry, HCMV antiviral)
O=C(CCl)NCCNC(=O)c1cc(OCC(F)(F)F)ccc1OCC(F)(F)F	VACV Venus inh 2µM, Vaccinia mCherry 2µM, HCMV antiviral -78
CCCCCc1cc(=O)oc2c(C(CCN(CC)CC)c3ccc(OC)cc3)c(OC)cc(OC)c12 (stereo unspecified)	VACV Venus inh inconclusive, HCMV antiviral -81
Cc1cccc(N2CCN(C(=O)CCCCCn3c(=S)[nH]c4ccc(N5CCOCC5)cc4c3=O)CC2)c1C	none (no result: VACV Venus inh, Vaccinia mCherry)
CCN(CC)S(=O)(=O)c1ccc(/C=C/C(=O)Nc2ccc(F)cc2F)cc1	HCMV antiviral -69 (no result: VACV Venus inh, Vaccinia mCherry)
O=P(O)(O)CN1CCNCCN(CP(=O)(O)O)CCNCC1	HCMV antiviral -61 (no result: LmPK inh)
COCCNC(=O)C(=O)NCCN1CCNCC1	none
Cn1nc([N+](=O)[O-])c(C(C#N)c2ccccn2)c(Cl)c1=O (stereo unspecified)	HCMV antiviral -97 (no result: VACV Venus inh, Vaccinia mCherry)
O=C(NCCN1CCCCC1)c1cc(OCC(F)(F)F)ccc1OCC(F)(F)F	Vaccinia mCherry inconclusive
Cc1ccc(S(=O)(=O)c2nc(S(C)(=O)=O)sc2N(C)C)cc1	VACV Venus inh 11µM
c1ccc(-c2sc3ccccc3c2-c2ccc(OCCN3CCCC3)cc2)cc1	VACV Venus inh 14µM, Vaccinia mCherry inconclusive (no result: LmPK inh)
CCN(CC)S(=O)(=O)c1ccc(/C=C/C(=O)Nc2ccc(Br)cc2F)cc1	HCMV antiviral -73
